Screens: PubChem, NMMLSC
This is a sample that favours compounds with a hit; in the whole collection about 1.3% have one here.
AGP1 TOR yeast: modulators of TOR pathway AGP1-GFP in S. cerevisiae | S. cerevisiae AGP1-GFP multiplex flow cytometry, 3 h; GFP as percent of DMSO wells | GFP response vs DMSO, % at 10 µM | 320,000 tested, 0.02% active | AID 2066;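 active means GFP response relative to DMSO above a set limit, near screen average plus 3 SD, cut at about 150% in these data; inconclusive means fewer than 70 cells counted for the yeast strain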;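 further: median GFP channel fluorescence of the gated AGP1 strain per well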
RPL19A-GFP yeast: modulators of TOR pathway RPL19A-GFP in S. cerevisiae. 330,000 tested, 0.3% active. AID 2025. percent response vs DMSO, % at 10 µM. S. cerevisiae RPL19A-GFP strain, flow cytometry, 3 h; stronger effect = lower value;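 active means percent response vs DMSO below 50%; inconclusive means fewer than 70 events counted for the yeast strain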;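 further: median channel GFP fluorescence of the barcoded RPL19A-GFP strain; ratio of sample median GFP to plate DMSO average so 100% = DMSO; lower means less RPL19A-GFP as with rapamycin TOR inhibition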
MEP2-GFP yeast: alters MEP2-GFP fluorescence in TOR pathway yeast screen; GFP response vs DMSO, % at 10 µM; AID 2016; 330,000 tested, 0.51% active; S. cerevisiae MEP2-GFP strain, flow cytometry GFP, 3 h; 100% = DMSO control level;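 active means GFP response versus DMSO above a set limit, roughly screen mean plus 3 SD, cut at about 180% in these data; inconclusive means fewer than 70 cells counted for a yeast strain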;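 further: median GFP fluorescence of the barcode-gated MEP2-GFP cells per well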
CIT2 TOR yeast: alters CIT2-GFP fluorescence in TOR pathway yeast screen; S. cerevisiae CIT2-GFP strain, flow cytometry, 3 h; 100 means same as DMSO wells; GFP response vs DMSO, % at 10 µM; 320,000 tested, 0.065% active;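 active means GFP response relative to DMSO above a set limit, near the screen mean plus 3 SD, cut at about 150% in these data; inconclusive means Fewer than 70 cells measured for a yeast strain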;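 further: ratio of well median GFP fluorescence to mean of DMSO wells on the plate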
LAP4-GFP MLPCN: modulators of TOR pathway LAP4-GFP in S. cerevisiae | S. cerevisiae LAP4-GFP multiplex, flow cytometry GFP, 3 h; median GFP as percent of DMSO wells | GFP response vs DMSO, % at 10 µM | 320,000 tested, 0.34% active | AID 2023;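 active means GFP response vs DMSO above a set limit, about the screen mean plus 3 SD, cut at about 150% in these data; inconclusive means under 70 cell events counted for the yeast strain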
Efflux pump mplx: blocks antifungal efflux pumps in multiplex yeast assay. S. cerevisiae Candida pump triplex, Nile Red efflux. inhibition, % at 10 µM. 330,000 tested, 0.44% active;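 active means plate passing quality check with inhibition over a set limit, or well fluorescence over plate mean plus 4 SD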;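 further: Nile Red retained in pooled yeast measured as flow cytometry median fluorescence; 0% = buffer negative control and 100% = Enniatin B positive control; higher means more Nile Red kept so more efflux inhibition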
Active calls of the source: *; ? = inconclusive; . = not tested or not shown; [ ] = dose if it differs, or a comment.

SMILES | AGP1 TOR yeast | RPL19A-GFP yeast | MEP2-GFP yeast | CIT2 TOR yeast | LAP4-GFP MLPCN | Efflux pump mplx
CCOC(=O)C1=C(N)OC2=C(C(=O)CCC2)C1c1cccnc1 (stereo not given) | ? | . | 295*[may fluoresce violet] | ? | 81 | 0
CCN(Cc1ccccc1)C(=O)CCc1nc(CN2CCN(C(=O)c3ccc([N+](=O)[O-])cc3)CC2)no1 | 98 | 100 | 103 | 101 | 96 | 0
COc1ccccc1N1CCN(C(=O)c2cc(=O)c3c(C)cc(C)cc3o2)CC1 | ? | 40*[may fluoresce violet] | ? | ? | ? | 0
CC(C(=O)Nc1ccc(F)cc1Cl)N(C)CCOc1ccccc1 (stereo not given) | 100 | 105 | 103 | 107 | 97 | 0
CCCc1nnc(SCC(=O)N2CCCC2)n1CC1CCCO1 (stereo not given) | . | 92 | 108 | 91 | 101 | 0
C#CC[N+]1(CC#Cc2ccccc2)CCOCC1 | ? | 38*[may fluoresce violet] | 194*[may fluoresce violet] | ? | 99 | 0
CCC(=O)c1ccc(OCC(=O)OCC(=O)NCC2CCCCC2)cc1 | 110 | 96 | 97 | 103 | 103 | 0
COc1ccc(C2CC(=O)c3c(O)cc(O)cc3O2)c(CC=C(C)C)c1OC (stereo not given) | 97 | 93 | 94 | 93 | 95 | 0
O=C(COc1ccccc1[N+](=O)[O-])Nc1ccc(Br)cc1 | 21 | 56 | 605*[may fluoresce violet] | ? | 89 | 0
Cn1c(-c2ccccc2)cc(=O)c2ccccc21 | 104 | 98 | 101 | 100 | 101 | 0
O=C(C1CC1)N1CCc2cc(S(=O)(=O)NCC3COc4ccccc4O3)ccc21 (stereo not given) | ? | 23*[may fluoresce violet] | 303*[may fluoresce violet] | ? | 75 | 0
Cn1c(=O)c2[nH]c(-c3ccccc3O)nc2n(C)c1=O | 104 | 88 | 113 | 105 | 105 | 0
Cc1noc(C)c1NC(=O)N(C)C[C@@H]1Oc2c(NC(=O)c3ccncc3)cccc2C(=O)N([C@H](C)CO)C[C@@H]1C | 94 | 102 | 106 | 102 | 93 | -1
CCCC(NC(=O)CCc1c(C)c2cc3c(-c4ccccc4)coc3cc2oc1=O)C(=O)O (stereo not given) | ? | 65 | 288*[may fluoresce violet] | ? | 100 | 0
O=C(NCCc1ccc(Cl)cc1)C1CCN(S(=O)(=O)N2CCC3(CC2)OCCO3)CC1 | 85 | 113 | 97 | 81 | 82 | 0
c1ccc(Nc2ccc3c4c(cccc24)CC3)cc1 | 95 | 97 | 108 | 92 | 106 | 0
CC(=O)C[C@@H](O)CC(=O)[C@@H]1OC(=O)CCCCC/C=C/Cc2ccccc21 | 90 | 93 | 96 | 92 | 96 | 0
O=C(N/N=C/c1cccnc1)C(=O)N1CCCCCC1 | 98 | 99 | 106 | 102 | 98 | 0
C=C(NC(=O)C(=C)NC(=O)c1csc(C2=NC3c4csc(n4)C4NC(=O)c5csc(n5)C([C@@](C)(O)C(C)O)NC(=O)C5CSC(=N5)/C(=C\C)NC(=O)C(C(C)O)NC(=O)c5csc(n5)[C@]3(CC2)NC(=O)C(C)NC(=O)C(=C)NC(=O)C(C)NC(=O)C(C(C)CC)NC2C=Cc3c(C(C)O)cc(nc3C2O)C(=O)OC4C)n1)C(N)=O (stereo not given in full) | 81 | 91 | 90 | 83 | 105 | 1.1*
N#Cc1ccc(OCc2nnc(SCC(=O)N3CCCc4ccccc43)n2-c2ccccc2)cc1 | 102 | 97 | 96 | 88 | . | 0
CCSC1(SCC)N=C(N)C2(C#N)C(c3ccccc3)NC3=C(CCC3)C12C#N (stereo not given) | 20 | 42*[may fluoresce violet] | 277*[may fluoresce violet] | ? | 97 | 0
C#CCOc1c(Br)cc(/C=C2/C(=O)ON=C2C)cc1OCC | 84 | 105 | 91 | 96 | 95 | 0
O=C(c1cccc(S(=O)(=O)N2CCOCC2)c1)N1CCCCCC1 | 92 | 91 | 98 | 101 | 95 | 0
CCOCCCN(C)C1CCN(C(=O)c2oc3ccccc3c2NC(=O)c2ccc([N+](=O)[O-])cc2)CC1 | 108 | 105 | 105 | 107 | 115 | 0
CC(C)OCCCn1c(=N)c(S(=O)(=O)c2ccccc2)cc2c(=O)n3ccccc3nc21 | 98 | 98 | 96 | 94 | 100 | 0
COc1ccc(S(=O)(=O)N2CCOCC2)cc1Cl | 24 | 54 | 299*[may fluoresce violet] | ? | 94 | 0
Cc1cccn2c(=O)c3cc(C(=O)NCCc4ccccc4)c(=N)n(Cc4ccco4)c3nc12 | ? | 53 | 400*[may fluoresce violet] | ? | 80 | 0
